One may read the AC50 as the midpoint of the concentration-response curve, whichever way the signal moves.

The source made the active and inactive calls. The calls were made as follows: active = hit-call score of the fitted dose curve at least 0.9, where 1 is the maximum; inactive = score below 0.9.

This is an account of results in PubChem BioAssay (EPA / NIEHS).

The nature of experiment [1]: ATG_CRE_CIS: Attagene CIS-FACTORIAL HepG2 Assay for human cAMP Responsive Element (CRE) binding protein 3 (AID 2282926). Conditions: HepG2 CRE cis-reporter, Attagene multiplexed mRNA; actives raise or lower the signal. Put shortly: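 Human liver HepG2, transient MRTU transfection, 24 h compound exposure. Total RNA → oligo(dT) RT → PCR → 6-FAM primer extension → HpaI cut → CE. Activity called both directions vs DMSO.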

For experiment [2], the target named is CCAAT/enhancer-binding protein beta (Homo sapiens) (UniProt P17676). Nature of the experiment: ATG_C_EBP_CIS: Attagene CIS-FACTORIAL HepG2 Assay for human CCAAT/Enhancer Binding Protein (C/EBP) beta (AID 2282927). Conditions: HepG2 Attagene cis-factorial transcription factor reporter; actives raise or lower the signal. An outline of the steps: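 Transiently transfected HepG2 (MRTU library, endogenous TF-driven promoters); 24 h dosing; total RNA → oligo(dT) RT → PCR → 6-FAM primer extension → HpaI digest → CE; fit bidirectionally vs DMSO.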
Chain of CCAAT/enhancer-binding protein beta (Homo sapiens) (P17676 whole entry, looked up): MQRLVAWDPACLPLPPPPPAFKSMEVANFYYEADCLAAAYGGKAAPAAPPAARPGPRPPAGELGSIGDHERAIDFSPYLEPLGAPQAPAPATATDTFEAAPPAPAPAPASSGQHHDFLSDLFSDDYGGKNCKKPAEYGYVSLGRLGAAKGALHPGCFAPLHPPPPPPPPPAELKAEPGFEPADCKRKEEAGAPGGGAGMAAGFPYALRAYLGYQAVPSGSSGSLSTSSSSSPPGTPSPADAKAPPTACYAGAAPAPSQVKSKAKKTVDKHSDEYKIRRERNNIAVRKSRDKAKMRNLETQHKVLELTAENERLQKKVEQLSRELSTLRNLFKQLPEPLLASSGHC

A short description of experiment [3]: ATG_CMV_CIS: Attagene CIS-FACTORIAL HepG2 Assay for human CMV (Internal Marker) (AID 2282928).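 Also: endpoint acts as a background internal control marker rather than a target.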 Conditions: HepG2 CMV promoter reporter, transcription factor profiling; actives raise or lower the signal. Put shortly:
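After transient transfection of HepG2 with reporter transcription units driven by cis-regulatory promoters, cells receive test chemical for 24 h. Labeled reporter amplicons, digested with HpaI, are sized and quantified by capillary electrophoresis against DMSO.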

Experiment [4] can be described thus: ATG_DR4_LXR_CIS: Attagene CIS-FACTORIAL HepG2 Assay for human Liver X Receptor (LXR), DR4 submotif (AID 2282929). Conditions: HepG2 Attagene DR4 cis-reporter, mRNA transcription; actives raise or lower the signal. An outline of the steps:
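The endpoint is DR4-element-driven reporter transcripts after 24 h chemical exposure of transfected HepG2 cells. These were measured via RT-PCR and capillary electrophoresis, and gain or loss of signal was fitted relative to DMSO controls.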

Experiment [5] deals with Aryl hydrocarbon receptor (Homo sapiens) (UniProt P35869). Nature of the experiment: ATG_Ahr_CIS: Attagene CIS-FACTORIAL HepG2 Assay for human Aryl Hydrocarbon Receptor (Ahr) (AID 2282930). As to conditions: HepG2 AhR cis-factorial reporter transcription; actives raise or lower the signal. Put shortly:
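Read-out: reporter mRNA quantified by RT-PCR with fluorescent primer extension and capillary electrophoresis. Human HepG2 liver cells carried transfected cis-promoter reporter units and were exposed to chemical for 24 h; gain or loss fitted relative to DMSO.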

A short description of experiment [6]: ATG_AP_1_CIS: Attagene CIS-FACTORIAL HepG2 Assay for human Activator Protein 1 (AP-1) (AID 2282931). As to conditions: HepG2 Attagene cis-factorial AP-1 reporter mRNA; actives raise or lower the signal. Put shortly: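 Readout is reporter transcript level from endogenous transcription factor activity, quantified by RT-PCR with fluorescent primer extension and capillary electrophoresis. Transiently transfected HepG2 cells, 24 h exposure. Curves fitted both directions versus DMSO.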

Experiment [7] in a line: ATG_AP_2_CIS: Attagene CIS-FACTORIAL HepG2 Assay for human Activator Protein 2 (AP-2) (AID 2282932). Conditions: HepG2 AP-2 cis-reporter, Attagene transcription factor profiling; actives raise or lower the signal. Put shortly: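 Multiplexed mRNA reporter assay in HepG2: cis-regulated units report endogenous factor activity after 24 h treatment. Fluorescence from capillary electrophoresis of RT-PCR products gives the signal, with DMSO as baseline.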

Experiment [8] has as its target Retinoic acid receptor alpha (Homo sapiens) (UniProt P10276). Nature of the experiment: ATG_DR5_RAR_CIS: Attagene CIS-FACTORIAL HepG2 Assay for human Retinoic Acid Receptor Alpha (RARE), DR5 submotif (AID 2282934). As to conditions: HepG2 Attagene cis-factorial RARE DR5 reporter, mRNA; actives raise or lower the signal. An outline of the steps:
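Read-out: DR5-driven reporter transcript measured by RT-PCR, 6-FAM primer extension, HpaI digest and capillary electrophoresis. Human HepG2 liver cells carry transiently transfected cis-element reporter constructs; dosing lasts 24 h. Gain or loss of signal fitted against DMSO baseline.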

The target in experiment [9] is Transcription factor E2F1 (Homo sapiens) (UniProt Q01094). Nature of the experiment: ATG_E2F_CIS: Attagene CIS-FACTORIAL HepG2 Assay for human E2F Transcription Factor 1 (AID 2282935). Conditions: HepG2 Attagene cis-reporter, E2F reporter RNA transcripts; actives raise or lower the signal. Put shortly: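 Measures reporter transcript levels via RT-PCR with capillary electrophoresis detection in HepG2 cells harboring cis-regulated reporter units; 24 h post-dose; bidirectional curve fitting with DMSO as baseline.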
Chain of Transcription factor E2F1 (Homo sapiens) (Q01094 whole entry, looked up): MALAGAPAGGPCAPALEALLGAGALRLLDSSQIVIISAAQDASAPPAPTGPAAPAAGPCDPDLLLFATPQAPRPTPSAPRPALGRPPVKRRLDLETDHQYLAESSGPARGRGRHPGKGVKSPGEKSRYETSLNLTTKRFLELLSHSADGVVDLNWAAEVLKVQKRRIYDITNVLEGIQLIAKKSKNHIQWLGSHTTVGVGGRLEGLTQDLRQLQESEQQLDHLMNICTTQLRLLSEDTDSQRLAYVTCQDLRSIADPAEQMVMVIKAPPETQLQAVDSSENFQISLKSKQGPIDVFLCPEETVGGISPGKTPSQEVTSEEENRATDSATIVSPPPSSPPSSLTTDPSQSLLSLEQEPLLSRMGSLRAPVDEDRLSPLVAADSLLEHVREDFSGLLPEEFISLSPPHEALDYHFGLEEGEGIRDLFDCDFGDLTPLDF

The nature of experiment [10]: ATG_E_Box_CIS: Attagene CIS-FACTORIAL HepG2 Assay for human Enhancer Box (E-box) (AID 2282936). As to conditions: HepG2 E-box cis-reporter transcription, actives raise or lower the signal. Put shortly:
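First, HepG2 cells receive multiple cis-regulated reporter constructs by transient transfection. Next, chemicals are applied for 24 h. Finally, reporter mRNA is quantified via RT-PCR and capillary electrophoresis, with DMSO as baseline.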

Experiment [11] can be described thus: ATG_M_61_CIS: Attagene CIS-FACTORIAL HepG2 Assay for M61 Transcription Factor (Internal Marker) (AID 2282937). Conditions: HepG2 Attagene CIS-FACTORIAL M61 internal marker reporter; actives raise or lower the signal. An outline of the steps: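 Readout is reporter mRNA by RT-PCR, fluorescent primer extension and capillary electrophoresis, with gain or loss fitted relative to DMSO. Transfected HepG2 cells carrying endogenous-TF-driven cis reporters were exposed to chemicals for 24 hours.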

The nature of experiment [12]: ATG_EGR_CIS: Attagene CIS-FACTORIAL HepG2 Assay for human Early Growth Response 1 (EGR1) (AID 2282938). Conditions: HepG2 Attagene CIS-FACTORIAL EGR reporter mRNA; actives raise or lower the signal. Put shortly: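 After 24 h compound exposure, RNA from reporter-transfected HepG2 cells was reverse-transcribed, PCR-amplified, fluorescently labelled and resolved by capillary electrophoresis. EGR1 reporter transcript changes, up or down, were fitted against DMSO, reflecting endogenous transcription-factor activity.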

For experiment [13], the target named is Hepatocyte nuclear factor 3-beta (Homo sapiens) (UniProt Q9Y261). Nature of the experiment: ATG_FoxA2_CIS: Attagene CIS-FACTORIAL HepG2 Assay for human Forkhead box A2 (FOXA2) (AID 2282942). Conditions: HepG2 cis-reporter transcription factor activity, 24 h; actives raise or lower the signal. Put shortly:
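Endogenous transcription factor activity is captured via cis-element-driven reporter transcripts in transfected HepG2. Total RNA taken at 24 h post-dosing; labelled RT-PCR products resolved by capillary electrophoresis. Gain or loss fitted versus DMSO.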

Experiment [14] is described as follows: ATG_FoxO_CIS: Attagene CIS-FACTORIAL HepG2 Assay for human Forkhead box O (FoxO) (AID 2282943). As to conditions: HepG2 Attagene cis-reporter, FoxO element, mRNA; actives raise or lower the signal. Put shortly: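 Read-out: fluorescence of 6-FAM-labelled reporter cDNA fragments resolved by capillary electrophoresis. Transiently transfected HepG2 cells were dosed for 24 h; activity fitted in both directions relative to DMSO controls.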

The nature of experiment [15]: ATG_GATA_CIS: Attagene CIS-FACTORIAL HepG2 Assay for human GATA Binding Protein (AID 2282944). As to conditions: HepG2 GATA cis-element reporter, Attagene multiplex mRNA; actives raise or lower the signal. An outline of the steps: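 Read-out: fluorescent reporter mRNA fragments resolved by capillary electrophoresis after RT-PCR. Human liver HepG2 cells carried transiently transfected cis-regulated reporter constructs; chemicals incubated 24 h; gain or loss of signal fitted relative to DMSO.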

Experiment [16] can be described thus: ATG_BRE_CIS: Attagene CIS-FACTORIAL HepG2 Assay for human Bone Morphogenetic Protein (BMP) Response Element (BRE) (AID 2282933). As to conditions: HepG2 BMP response element reporter, Attagene transcription factor profiling; actives raise or lower the signal. An outline of the steps:
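Read-out: reporter mRNA induction quantified by RT-PCR and capillary electrophoresis after 24 h chemical exposure of transfected HepG2 cells. Endogenous factor activity on the BMP response element; gain or loss fitted against DMSO baseline.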

A short description of experiment [17]: ATG_M_19_CIS: Attagene CIS-FACTORIAL HepG2 Assay for M19 Transcription Factor (Internal Marker) (AID 2282939). As to conditions: HepG2 Attagene CIS-FACTORIAL M19 internal marker reporter; actives raise or lower the signal. Put shortly:
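Readout: fluorescent reporter-transcript fragments by capillary electrophoresis after RT-PCR. Human HepG2 liver cells carried transfected MRTU constructs reporting endogenous transcription-factor activity; exposure 24 h. Gain or loss of signal fitted relative to DMSO.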

Experiment [18] is described as follows: ATG_ERE_CIS: Attagene CIS-FACTORIAL HepG2 Assay for Estrogen Response Element (ERE) (AID 2282940). Conditions: HepG2 ERE cis-reporter, Attagene RNA transcript; actives raise or lower the signal. Put shortly:
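Readout: reporter mRNA induction by RT-PCR, FAM-labelled primer extension, HpaI digestion and capillary electrophoresis, 24 h after dosing transfected HepG2 cells. Endogenous transcription factors act on cis-element-regulated reporters. Gain or loss fitted against DMSO.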

Experiment [19] in a line: ATG_Ets_CIS: Attagene CIS-FACTORIAL HepG2 Assay for human Erythroblast Transformation Specific (ETS) (AID 2282941). As to conditions: HepG2 ETS cis-reporter transcription, actives raise or lower the signal. An outline of the steps:
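Human HepG2 hepatoma cells were transiently transfected with promoter-driven reporter constructs and treated for 24 hours. Reporter transcripts were quantified by RT-PCR with fluorescent primer extension; bidirectional curve fitting used DMSO as reference.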

Experiment [20] is described as follows: ATG_GLI_CIS: Attagene CIS-FACTORIAL HepG2 Assay for human Zinc Finger Protein GLI1 (AID 2282945). As to conditions: HepG2, Attagene cis-factorial reporter mRNA, GLI element; actives raise or lower the signal. An outline of the steps: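 Transiently transfected HepG2 cells report endogenous transcription factor activity via cis-element-driven reporter units. After 24 h compound exposure, reporter mRNA was measured by RT-PCR with capillary electrophoresis; bidirectional fitting against DMSO baseline.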

Chain of Hepatocyte nuclear factor 3-beta (Homo sapiens) (Q9Y261 whole entry, looked up): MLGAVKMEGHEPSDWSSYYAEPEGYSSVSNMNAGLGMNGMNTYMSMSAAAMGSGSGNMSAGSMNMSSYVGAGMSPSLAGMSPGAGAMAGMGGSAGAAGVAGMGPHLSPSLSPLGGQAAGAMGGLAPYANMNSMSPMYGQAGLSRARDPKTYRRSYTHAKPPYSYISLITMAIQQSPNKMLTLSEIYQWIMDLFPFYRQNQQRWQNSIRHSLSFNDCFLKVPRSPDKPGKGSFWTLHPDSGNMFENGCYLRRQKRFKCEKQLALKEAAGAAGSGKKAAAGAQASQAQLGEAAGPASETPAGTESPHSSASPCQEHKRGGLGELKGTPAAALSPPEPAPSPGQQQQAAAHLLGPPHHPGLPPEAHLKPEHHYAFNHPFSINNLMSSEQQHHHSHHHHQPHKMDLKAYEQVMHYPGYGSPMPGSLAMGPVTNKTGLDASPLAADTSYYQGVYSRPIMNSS
Chain of Aryl hydrocarbon receptor (Homo sapiens) (P35869 whole entry, looked up): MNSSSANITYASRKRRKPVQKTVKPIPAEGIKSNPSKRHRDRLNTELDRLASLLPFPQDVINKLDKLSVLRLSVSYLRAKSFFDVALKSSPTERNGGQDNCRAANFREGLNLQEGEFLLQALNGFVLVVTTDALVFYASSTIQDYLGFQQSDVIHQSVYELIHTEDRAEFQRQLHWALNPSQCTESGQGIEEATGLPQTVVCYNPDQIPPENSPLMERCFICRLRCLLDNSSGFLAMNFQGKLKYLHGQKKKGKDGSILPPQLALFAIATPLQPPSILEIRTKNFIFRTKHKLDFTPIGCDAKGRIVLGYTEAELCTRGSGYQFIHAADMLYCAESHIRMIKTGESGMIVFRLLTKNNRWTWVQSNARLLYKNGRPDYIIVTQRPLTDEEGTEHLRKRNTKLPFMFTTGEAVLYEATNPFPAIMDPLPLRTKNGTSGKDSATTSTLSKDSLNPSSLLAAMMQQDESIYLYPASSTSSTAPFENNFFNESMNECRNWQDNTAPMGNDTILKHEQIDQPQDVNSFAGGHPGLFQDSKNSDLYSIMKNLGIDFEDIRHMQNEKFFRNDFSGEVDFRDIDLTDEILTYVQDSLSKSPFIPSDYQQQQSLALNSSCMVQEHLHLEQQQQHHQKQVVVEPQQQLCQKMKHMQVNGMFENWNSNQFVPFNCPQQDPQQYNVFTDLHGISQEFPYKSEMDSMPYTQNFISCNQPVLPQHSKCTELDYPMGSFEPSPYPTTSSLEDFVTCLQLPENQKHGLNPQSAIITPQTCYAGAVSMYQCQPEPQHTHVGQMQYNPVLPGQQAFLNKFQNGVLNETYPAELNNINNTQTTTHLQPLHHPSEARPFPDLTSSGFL
Chain of Retinoic acid receptor alpha (Homo sapiens) (P10276 whole entry, looked up): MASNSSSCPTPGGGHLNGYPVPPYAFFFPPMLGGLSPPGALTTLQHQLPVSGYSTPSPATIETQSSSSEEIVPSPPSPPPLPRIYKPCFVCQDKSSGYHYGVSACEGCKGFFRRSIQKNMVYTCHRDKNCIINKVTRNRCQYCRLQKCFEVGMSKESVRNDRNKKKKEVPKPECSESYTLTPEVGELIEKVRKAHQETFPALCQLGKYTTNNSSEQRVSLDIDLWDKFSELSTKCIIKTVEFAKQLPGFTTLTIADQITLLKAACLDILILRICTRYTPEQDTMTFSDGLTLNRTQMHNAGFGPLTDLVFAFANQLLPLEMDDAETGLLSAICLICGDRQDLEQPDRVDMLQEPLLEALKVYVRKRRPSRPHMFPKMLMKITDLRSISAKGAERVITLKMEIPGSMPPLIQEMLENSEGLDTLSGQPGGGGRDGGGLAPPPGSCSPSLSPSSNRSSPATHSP

For the compound `CCCCCCCCCCCCN(CCCCCCCCCCCC)CCCCCCCCCCCC`, the outcome in experiment [1], in experiment [2], in experiment [3], in [4], in experiment [5] and in experiment [6] was inactive. In addition, the outcome in [7], in [8], in experiment [9], in experiment [10], in experiment [11] and in experiment [12] was inactive. The outcome in [13], in [14] and in experiment [15] was inactive.
Consider `COC(=O)c1ccc(C)cc1`, for which the outcome in experiment [1], in [2], in experiment [3], in experiment [4], in experiment [5] and in experiment [7] was inactive. For the same compound, the outcome in experiment [16], in [9], in experiment [10], in [11], in [12] and in experiment [17] was inactive. Further, the result in experiment [18], in experiment [19], in [14], in [15] and in experiment [20] was inactive.
For `CNC[C@H](O)c1cccc(O)c1`, the compound was called inactive in [1], in [2], in [3], in experiment [4], in [5] and in experiment [7]. For the same compound, the compound was called inactive in [16], in experiment [8], in experiment [12], in [17], in experiment [19] and in experiment [13]. Besides, the outcome in [14], in experiment [15] and in [20] was inactive.
Consider `O=[N+]([O-])c1cc(C(F)(F)F)ccc1Cl`, for which the compound was classed as inactive in experiment [1], in [2], in [3], in experiment [4], in experiment [5] and in experiment [6]. Besides, the compound was called inactive in [7], in experiment [9], in experiment [10], in experiment [12], in [19] and in experiment [13]. Also, the call in experiment [14] and in experiment [15] was inactive.
With `OCCOCCOCCOCCO`, the call in experiment [1], in [2], in [3], in [4], in [6] and in experiment [7] was inactive. The outcome in experiment [9], in experiment [10], in [11], in experiment [12], in experiment [18] and in experiment [19] was inactive. Also, the compound was called inactive in experiment [13], in experiment [14], in experiment [15] and in [20]. In experiment [5], the AC50 is 40.5 µM (active).
As for `Cc1ccc2n[nH]nc2c1`, the result in experiment [1], in experiment [2], in experiment [3], in experiment [4], in experiment [7] and in experiment [16] was inactive. The compound was classed as inactive in [9], in experiment [10], in [11], in [12], in experiment [17] and in [18]. The outcome in experiment [14], in experiment [15] and in experiment [20] was inactive. Moreover, the AC50 in experiment [5] was 16.3 µM (active).
In the case of `CCCc1c(OCCCOc2ccc(OCC(=O)O)cc2)ccc(C(C)=O)c1O`, the outcome in [1], in [2], in experiment [4], in experiment [5], in [6] and in experiment [7] was inactive. The outcome in experiment [10], in [11], in [19], in [13], in [14] and in experiment [15] was inactive. Moreover, in experiment [20], the outcome was inactive. The half-maximal activity concentration (AC50) was 64.1 µM (active) in [3], 31.8 µM (active) in [12] and 0.365 µM (active) in experiment [18].
Take `O=C[C@H](O)[C@H](O)[C@H](O)CO`: the outcome in [1], in [2], in experiment [3], in experiment [4], in experiment [5] and in experiment [7] was inactive. Also, the call in experiment [16], in experiment [8], in experiment [9], in experiment [10], in experiment [11] and in experiment [12] was inactive. The result in experiment [17], in experiment [19], in [13], in experiment [14] and in experiment [15] was inactive.
